# Only some compounds are listed: those with a hit (about 2.8% of all), similar ones and a draw of the others.
# GAA850 FXN act = increases GAA850 frataxin promoter reporter activity. HEK293 lucGAA850 FXN promoter luciferase reporter, 24 h; percent of 10 µM SAHA response. activation, % at 6 µM. actives 0.56% (n = 360,000). AID 540364;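 active = activation above the average of all compounds screened plus 3 SD, cutoff fixed separately per campaign, cut at about 7.5% in these data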;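 also: 0% = DMSO wells and 100% = 10 µM SAHA wells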
# Wnt bcat act = Wnt/beta-catenin pathway activation; AID 743398; actives 1.2% (n = 300,000); activation, % at 9.35 µM; Wnt/beta-catenin reporter cell assay, activator, plate reader; in the data active = activation above about 30%, passing the limit was not always enough; inconclusive = no clear call, values can overlap the other calls;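 also: 0% = neutral control wells and 100% = positive control wells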
# MITF TRPM1 HTS = MITF TRPM1 promoter activation in melanoma cells | SK-MEL-5 TRPM1-promoter luciferase, 24 h; % of positive control, neutral wells = 0 | activation, % at 12.5 µM | actives 0.75% (n = 300,000);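 active = mean activation of at least 80% with every replicate also reaching 80%; inconclusive = mean reaches 80% but some replicate falls short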;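 also: 0% = neutral control wells and 100% = parthenolide positive control wells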
# esBAF inh = SWI/SNF esBAF complex inhibition; mouse ES cells, Bmi1-luciferase knock-in reporter, 24 h; 100% = twice the neutral-well signal; reporter increase, % at 12.5 µM; actives 2% (n = 350,000); AID 602393; in the data active = activation above about 40%; inconclusive = no clear call, values can overlap the other calls;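 also: 0% = median of the plate's neutral control wells and 100% = double that signal; a rise in the Bmi1 reporter signal indicates esBAF inhibition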
# Active calls of the source: *; ? = inconclusive; . = no result shown.
SMILES,GAA850 FXN act,Wnt bcat act,MITF TRPM1 HTS,esBAF inh
O=C(CCNC(=O)c1ccc(Br)cc1)Nc1ccc(S(=O)(=O)N2CCOCC2)cc1,0.5,35.9*,2.9,-7.7
CCOC(=O)c1cnc(SC)nc1N,-0.9,-0.9,-7.7,2.2
COc1ccc(NC(=O)c2cc(Br)c(Br)s2)cn1,3.3,21.9,41.0,34.8
O=C(C[C@H]1C[C@H]2c3cc(NC(=O)NC4CCCC4)ccc3O[C@H]2[C@@H](CO)O1)NCc1cc(F)ccc1F,.,.,.,-2.7
Cc1ccc(SCCC(=O)N2CCC(C)CC2)cc1,4.0,?,.,59.0*
CNc1nc(-c2ccccc2)[n+](-c2ccc(C)cc2)s1,-0.1,.,4.5,.
CC(C)NC(=O)N[C@@H]1CC[C@H](CCn2cc(-c3ccc(F)cc3)nn2)O[C@@H]1CO,.,.,.,-4.3
C[C@H](CO)N1C[C@H](C)[C@H](CN(C)Cc2ccc(C(=O)Nc3ccccc3N)cc2)Oc2c(NC(=O)c3nc4ccccc4s3)cccc2C1=O,.,.,.,-1.4
CCCC(=O)Nc1ccc2nn(-c3ccc(OC)cc3)nc2c1,1.7,-0.9,75.9,50.0*
CC1CCN(c2ccc(NC(=O)c3cccnc3)cc2)CC1,4.1,36.7*,.,31.7
CC(=O)c1cccc(NC(=O)c2ccc3c(Cl)c4c(nc3c2)CCCC4)c1,1.2,5.8,37.1,.
CCn1c(/C=C\c2ccccc2C)nc2ccccc2c1=O,5.0,3.6,15.1,.
O=C(NC1Cc2ccccc2C1)[C@H]1[C@H](CO)[C@H]2Cn3c(ccc(C4=CCCCC4)c3=O)[C@@H]1N2CC1CC1,.,.,.,5.3
Cc1noc(C)c1S(=O)(=O)Nc1ccc2c(c1)CC(=O)N([C@@H](C)CO)C[C@H](C)[C@H](CN(C)Cc1ccc3c(c1)OCO3)O2,.,.,.,4.9
Cc1ccc(CC(=O)O/N=C(\N)c2ccccn2)cc1,4.0,40.3*,27.8,14.9
CCCc1nc(Nc2nc3ccccc3o2)nc(C)c1C(=O)OCC,5.6,.,115.7*,62.6*
CCOC(=O)N/N=C/c1ccc(Oc2ccccc2)cc1,1.6,6.9,67.1,39.4
COC(=O)c1ccc(NC(=O)Nc2cccc(F)c2)cc1,2.6,.,46.4,70.3*
COc1ccc(-n2nc(C#N)c(Cl)cc2=O)cc1,32.8*,-1.1,-99.9,.
Cc1noc(C)c1S(=O)(=O)N(C)C[C@H]1Oc2ccc(NC(=O)Nc3ccc(C(F)(F)F)cc3)cc2CC(=O)N([C@@H](C)CO)C[C@@H]1C,.,.,.,1.2
CN(C)/C=N/c1sc2c(c1C#N)CCCCC2,7.4,6.9,71.7,54.5*
Cc1ccc(NC(=S)NC(=O)C2CCC2)cc1C,3.8,21.9,112.7*,84.0*
O=C1OC(c2ccccc2)=C/C1=C/N1CCCCC1,5.4,2.4,104.6*,83.9*
Clc1cccc(CSc2ncn(-c3ccccc3)n2)c1,5.2,2.3,54.7,42.2*
CSc1ccccc1OCc1cc(C(=O)N(C)Cc2ccc(C)o2)no1,2.6,18.0,98.8*,75.0*
SMILES,GAA850 FXN act,Wnt bcat act,MITF TRPM1 HTS,esBAF inh
COc1ccc([C@@H]2[C@@H]3C(=O)N(C(C)(C)C)C(=O)[C@@H]3[C@]3(CC(C)C)C(=O)N(c4ccc(C(F)(F)F)cc4)C(=O)N23)cc1,2.0,-4.2,.,-8.0
CO[C@H](CN(C)S(=O)(=O)c1ccccc1)[C@H](C)CN(Cc1ccccc1Cl)[C@@H](C)CO,.,.,.,3.8
CCc1ccc(-c2ccc(SCc3ccccn3)nn2)cc1,2.3,12.5,70.8,63.0*
Cc1cccc(NC(=O)/C=C/c2cccs2)n1,4.1,.,104.4*,20.1
CC(C)NC(=O)CCc1nnc(Cc2cccc(C(F)(F)F)c2)o1,2.1,3.4,53.2,67.1*
Clc1ccc(-c2cnc3ccccc3n2)cc1,5.2,.,45.5,.
Cc1nc(-c2ccccc2)sc1C(=O)/C=C/c1ccc(Cl)cc1,0.9,.,-11.6,-4.5
O=S(=O)(NCCSc1nnnn1-c1ccccc1)c1cccs1,1.3,7.6,14.1,53.4*
O=C(O)COn1c(-c2ccccc2)nc2ccc([N+](=O)[O-])cc21,1.5,12.4,59.4,48.7*
CS(=O)(=O)N1CCc2cc(C(=O)OCC(=O)c3ccccc3)ccc21,3.6,.,8.1,50.8*
Cc1ccc(NCc2ccccc2O)cc1,3.2,.,56.2,49.5*
C[C@H]1CN([C@@H](C)CO)C(=O)Cc2cc(NC(=O)Nc3ccc(C(F)(F)F)cc3)ccc2O[C@H]1CN(C)C(=O)NC1CCCCC1,.,.,.,2.1
COc1ccc(CCC(=O)Nc2nnc(C)s2)cc1,2.5,63.3*,.,.
COc1ccc(C(=O)Nc2cccc(OC)c2)cc1,2.6,19.0,64.1,7.7
CCC(=O)N1C[C@H]2[C@@H](c3ccccc31)[C@@H](CO)N2Cc1ccccc1Cl,.,.,.,-1.0
Cc1cccc2cc(-c3nc4c(C)cccn4c3NCc3ccco3)c(=O)[nH]c12,-2.9,-0.8,-5.1,7.1
C=C(C)C1CC=C(C)/C(=N/NC(=O)c2cccc([N+](=O)[O-])c2)C1 (centres undefined),0.3,-3.0,2.2,0.1
Cc1ccc2cc(CCNC(=O)c3cccs3)c(=O)[nH]c2c1,2.0,29.7,58.1,54.2*
CCCC#Cc1ccc2c(c1)O[C@H](CN(C)C(=O)CN(C)C)[C@@H](C)CN([C@H](C)CO)S2(=O)=O,.,.,.,3.9
CC(C)COc1ccc(C(=O)Nc2ncn[nH]2)cc1,2.2,6.5,19.6,44.8*
O=C(Nc1ccc(Br)cc1F)c1ccncc1,0.5,.,17.6,22.0
COc1ccc(C(=O)c2ccc(OC)cc2O)c(O)c1,3.8,24.2,74.7,49.5*
COc1cccc(S(=O)(=O)Nc2ccc3c(c2)C(=O)N(C)[C@H]2CC[C@@H](CC(=O)O)O[C@H]2CO3)c1,.,.,.,3.3
Nc1ccc(CSc2ccc(Cl)cc2)c(Cl)c1,4.4,56.7*,134.7*,102.8*
O=C(NCCNc1ccccc1[N+](=O)[O-])c1cc(F)c(F)cc1Cl,4.2,3.1,.,36.1
SMILES,GAA850 FXN act,Wnt bcat act,MITF TRPM1 HTS,esBAF inh
Cc1ccc2c(Cl)c(C(=O)Nc3ccc4c(c3)OCO4)sc2c1,4.0,.,98.9*,.
CCOC(=O)c1cnc(SCc2cccc(C)c2)nc1N,2.5,40.4*,61.0,.
Cc1ccc(S(=O)(=O)N2CCOCC2)cc1NC(=O)CN1C(=O)NC2(CCCC2)C1=O,1.7,0.1,15.0,-5.8
COc1ccc(NC(=O)CSc2ccccc2)c([N+](=O)[O-])c1,6.5,3.6,?,57.4*
C[C@H]1CN([C@@H](C)CO)C(=O)Cc2cc(NC(=O)C3CCCCC3)ccc2O[C@@H]1CN(C)C(=O)Nc1ccc2c(c1)OCO2,.,.,.,41.9*
COc1ccc(CN(C)C[C@@H]2OCCCC[C@H](C)Oc3ccc(N(C)C)cc3C(=O)N([C@H](C)CO)C[C@H]2C)cc1,.,.,.,-0.4
O=C(COC(=O)COc1ccccc1[N+](=O)[O-])Nc1ccc2c(c1)OCO2,-1.7,1.6,-5.4,1.6
Cc1noc(C)c1NC(=O)N(C)C[C@@H]1Oc2ccc(NS(=O)(=O)c3cccs3)cc2CC(=O)N([C@H](C)CO)C[C@H]1C,.,.,.,-4.7
CCOC(=O)C1(Cc2cccc(OC)c2)CCCN(C(=O)c2ccc(OC)o2)C1 (centres undefined),3.2,?,88.1*,80.0*
Cc1nc2sc(-c3ccccc3)cc2c(=O)n1-n1cccc1,2.5,.,101.8*,48.1*
Cc1cc(C)cc(NC(=O)CCc2c(C)nn(-c3ccc(N4CCCCC4)nn3)c2C)c1,3.3,16.0,?,67.6*

# Bioassay records: PubChem, several laboratories
